This note sets out measurements from the supplement of paper PMC6555819.

Test in all cases: PBM binding z-score (relative to random genomic background probes); higher = stronger binding; sequences stand for … in GC…GCGATTGACAGCGTAGAATGAAGG
Assay [1] concerns FXR:RXRa (NR concentration 270 nM, RXRa partner concentration 90 nM). Put shortly: (§1)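 Ligand-free nuclear receptor dimers were applied to custom Agilent 4×180K protein-binding microarrays whose double-stranded probes carried direct-repeat seeds, single-nucleotide variants, half-site ablations and random human genomic background sequences in 34-nt variable regions. Incubation lasted 1 h. Binding z-scores were computed against the random background probes from regression-normalized fluorescence.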

Assay [2] concerns LXRa:RXRa (NR concentration 270 nM, RXRa partner concentration 90 nM). Put shortly: as §1
Assay [3] concerns LXRa homodimer (NR concentration 270 nM). Put shortly: as §1
For assay [4], the system named is LXRb:RXRa (NR concentration 270 nM, RXRa partner concentration 90 nM). Put shortly: as §1
Assay [5] has as its system LXRb homodimer (NR concentration 270 nM). Put shortly:
as §1

For assay [6], the system named is PPARa:RXRa (NR concentration 270 nM, RXRa partner concentration 90 nM). Put shortly:
as §1

The test system of assay [7] is PPARg:RXRa (NR concentration 180 nM, RXRa partner concentration 90 nM). Put shortly: as §1
Assay [8] concerns PPARg:RXRa 270nM:90nM, anti-RXR (NR concentration 270 nM, RXRa partner concentration 90 nM). Put shortly:
as §1

For assay [9], the system named is PPARg:RXRa 30nM:10nM, anti-RXR (NR concentration 30 nM, RXRa partner concentration 10 nM). Put shortly: as §1
Assay [10] concerns PPARg:RXRa 90nM:30nM, anti-RXR (NR concentration 90 nM, RXRa partner concentration 30 nM). Put shortly: as §1
For assay [11], the system named is PPARg:RXRa DBDmut IVT, anti-RXR (DBD mutation: RXRa K156A/R161A, NR concentration 270 nM, RXRa partner concentration 90 nM). Put shortly:
as §1

Assay [12] has as its system PPARg:RXRa IVT, anti-PPARg (NR concentration 270 nM, RXRa partner concentration 90 nM). Put shortly: as §1
For assay [13], the system named is PPARg DBDmut:RXRa IVT, anti-PPARg (DBD mutation: PPARg1 K132A/R137A, NR concentration 270 nM, RXRa partner concentration 90 nM). Put shortly:
as §1

Assay [14] deals with PPARg DBDmut IVT, anti-PPARg (DBD mutation: PPARg1 K132A/R137A, NR concentration 270 nM). Put shortly: as §1
Assay [15] has as its system PPARg homodimer (NR concentration 180 nM). Put shortly:
as §1

Assay [16] deals with PXR:RXRa (NR concentration 270 nM, RXRa partner concentration 90 nM). Put shortly: as §1
Assay [17] deals with PXR homodimer (NR concentration 270 nM). Put shortly: as §1
Assay [18] deals with RARa:RXR (NR concentration 270 nM, RXRa partner concentration 90 nM). Put shortly: as §1
The test system of assay [19] is RARa homodimer (NR concentration 270 nM). Put shortly: as §1
Assay [20] concerns RARb:RXRa (NR concentration 270 nM, RXRa partner concentration 90 nM). Put shortly:
as §1

On to CCTTACGGGTCACTCCAGGTAATAGCATCGGAGT, for which the PBM binding z-score was found to be 5.01 in [1]; 5.21 in assay [2]; 0.164 in assay [3]; 3.31 in [4]; 0.11 in assay [5]; 4.59 in assay [6]. Moreover, the PBM binding z-score in assay [7] was determined as 3.75; in [8] it was 3.97; in [9], 1.47; in assay [10], 2.94; in assay [11] it was 2.28; in [12] it was 3.72. In addition, the PBM binding z-score in [13] amounted to 0.64; in [14] it was 0.618; in assay [15], 2.25; in assay [16], 3.63; in assay [17] it was 0.169; in assay [18] it was 3.88. In addition, the PBM binding z-score was 0.163 in assay [19] and 3.72 in assay [20].
For the sequence ATCTCTTGGTAAAGATAGTTCAGTGAATGCAAAT, the PBM binding z-score in [1] came out at 0.445; in [2], 0.78; in assay [3] it was 0.577; in assay [4], 0.693; in [5], 0.423; in assay [6] it was 0.553. The PBM binding z-score in [7] is 0.212; in assay [8], 0.257; in assay [9], 0.185; in assay [10] it was 0.285; in [11] it was -0.0767; in [12], 0.448. The PBM binding z-score in assay [13] turned out to be 0.845; in assay [14], 1.88; in assay [15] it was 0.879; in [16], 0.78; in assay [17], 0.85; in assay [18] it was 0.962. The PBM binding z-score in assay [19] stood at 0.477; in assay [20], 0.724.
As for ACAGACAGGTGAGTGAAGGTAGCTCAGCTGGACG, the PBM binding z-score is -0.0191 in assay [1]; -0.179 in assay [2]; -0.74 in assay [3]; -0.796 in assay [4]; -0.607 in [5]; -0.372 in [6]. For the same sequence, the PBM binding z-score is 0.284 in assay [7]; 0.0552 in [8]; -0.201 in assay [9]; -0.0871 in [10]; 0.722 in assay [11]; 0.62 in [12]. The PBM binding z-score is -0.147 in assay [13]; -1.08 in [14]; -0.296 in assay [15]; -0.618 in assay [16]; -0.525 in assay [17]; -0.193 in [18]. For the same sequence, the PBM binding z-score in assay [19] was -0.484; in [20], 0.202.
For ACTTACGCGTCAACGAGGTTATAGCACGCGTATA, the PBM binding z-score in assay [1] was 0.0989; in [2], 0.589; in assay [3], -0.0981; in assay [4], 0.964; in assay [5], 0.0457; in assay [6], 1.35. The PBM binding z-score is 0.862 in assay [7]; 0.282 in assay [8]; 0.115 in assay [9]; 0.253 in assay [10]; -0.0489 in assay [11]; 0.00944 in assay [12]. Further, the PBM binding z-score in assay [13] is 0.527; in assay [14], -0.0395; in [15] it was 0.374; in assay [16], 1.04; in [17], -0.0402; in [18] it was 1.15. In addition, the figures for the PBM binding z-score in assay [19] and in [20] were 0.181 and 0.516, respectively.
Turning to GCAAATAGGTAATACAAGGTGAAAGTCCGATTGT, the PBM binding z-score in assay [1] is 2.27; in assay [2], 2.87; in assay [3], 0.422; in assay [4], 0.806; in assay [5] it was -0.48; in assay [6], 1.49. Moreover, the PBM binding z-score in assay [7] is 1.02; in [8] it was 1.19; in assay [9], 0.599; in assay [10], 0.979; in [11] it was 3.46; in assay [12], 2.55. For the same sequence, the PBM binding z-score came to 0.642 in assay [13]; 0.68 in [14]; 0.192 in assay [15]; 0.778 in assay [16]; 0.202 in assay [17]; 1.44 in assay [18]. The values for the PBM binding z-score in [19] and in assay [20] were 0.308 and 0.635, respectively.
Take ATCTCTATGTAAGACTCAGTTCAGTGAAGAACGC: the PBM binding z-score in assay [1] was -0.0618; in assay [2], 0.138; in assay [3], 0.304; in assay [4], -0.0643; in assay [5], 0.391; in assay [6], -0.231. The PBM binding z-score in assay [7] is 0.076; in assay [8] it was -0.0831; in [9], -0.162; in assay [10], -0.281; in [11], -0.194; in assay [12], -0.197. Besides, the PBM binding z-score was determined as 0.298 in assay [13]; 1.3 in assay [14]; 0.674 in [15]; 0.52 in assay [16]; 1.01 in assay [17]; 0.0686 in assay [18]. For the same sequence, the PBM binding z-score is 0.753 in assay [19] and 0.0321 in assay [20].
